Experimental data from PubChem BioAssay (Tox21).
Results filed as inconclusive are left out. Where a call stands in place of a potency, no number is given. The source made the active and inactive calls. Unless noted, calls follow the shape of the dose curve; as a rule, active = well fitted curve in the direction sought with a large enough effect in the repeat runs; inconclusive = weak or mixed curves; inactive = no such curve, though single readings can be large; an effect the other way counts as inactive or inconclusive.

Legend:
[1] = qHTS assay to identify small molecule agonists of the constitutive androstane receptor (CAR) signaling pathway - cell viability counter screen (AID 1224836); conditions: HepG2-CYP2B6-hCAR viability, CellTiter-Fluor, 23 h, PK11195 added to every well; series mostly up to 92.4 µM; also: nearly all actives have a fitted effect of over 45% in size
Method in brief: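 23 h treatment, 37 C, 5% CO2. Cell line: HepG2 stably expressing hCAR with a CYP2B6-2.2kb construct. Co-treatment: PK11195, 0.75 uM final. Read-out: CellTiter-Fluor fluorescence intensity.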

[2] = qHTS assay to identify small molecule antagonists of the constitutive androstane receptor (CAR) signaling pathway - cell viability counter screen (AID 1224837); conditions: HepG2-CYP2B6-hCAR viability, CellTiter-Fluor, 23 h, co-treated with 50 nM CITCO; series mostly up to 92.4 µM; also: nearly all actives have a fitted effect of over 45% in size; also: potency is read from the fitted curve at half-maximal effect
Method in brief: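 Counter screen run in HepG2-CYP2B6-hCAR cells: 4 hr settle, compound titration (15 concentrations) with 50 nM CITCO, 23 hr at 37 C/5% CO2, CellTiter-Fluor fluorescence.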

[3] = biological target: Nuclear receptor subfamily 1 group I member 3 (Homo sapiens) (UniProt Q14994); experiment: qHTS assay to identify small molecule antagonists of the constitutive androstane receptor (CAR) signaling pathway (AID 1224838); conditions: HepG2-CYP2B6-hCAR luciferase, CITCO-stimulated, 24 h; series mostly up to 92.4 µM;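 also: HepG2 cells stably expressing hCAR with CYP2B6 luciferase reporter stimulated by CITCO; nearly all actives have a fitted effect of over 40% in size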; also: potency is read from the fitted curve at half-maximal effect
Sequence of Nuclear receptor subfamily 1 group I member 3 (Homo sapiens) (Q14994 whole entry, looked up): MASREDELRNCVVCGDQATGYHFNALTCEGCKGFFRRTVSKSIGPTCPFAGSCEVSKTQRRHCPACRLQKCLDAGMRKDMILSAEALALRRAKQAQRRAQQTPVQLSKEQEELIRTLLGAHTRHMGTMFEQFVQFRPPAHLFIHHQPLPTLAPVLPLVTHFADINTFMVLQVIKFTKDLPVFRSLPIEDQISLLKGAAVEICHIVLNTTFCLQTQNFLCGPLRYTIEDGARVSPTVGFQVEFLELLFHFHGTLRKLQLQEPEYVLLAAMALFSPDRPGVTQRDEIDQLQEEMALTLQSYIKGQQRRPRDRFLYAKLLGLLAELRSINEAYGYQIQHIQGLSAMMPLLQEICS
Method in brief: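 Cell line: HepG2 double-stable for hCAR and CYP2B6-2.2kb reporter. Agonist: CITCO, 50 nM final. Compounds: 15 concentrations, 24 h, 37 C. Detection: ONE-Glo luminescence.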

[4] = biological target: Nuclear receptor subfamily 1 group I member 3 (Homo sapiens) (UniProt Q14994); experiment: qHTS assay to identify small molecule agonists of the constitutive androstane receptor (CAR) signaling pathway (AID 1224839); conditions: HepG2 hCAR CYP2B6-luciferase, agonist mode, 24 h; series mostly up to 92.4 µM; also: nearly all actives have a fitted effect of over 15% in size; also: potency is read from the fitted curve at half-maximal effect
Method in brief: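 Compounds tested at 15 concentrations on HepG2 cells stably harbouring hCAR and CYP2B6-2.2kb reporter constructs, co-treated with PK11195 (0.75 uM final), 24 h at 37 C; luminescent reporter signal quantified.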

[5] = qHTS assay to identify small molecule antagonists of the estrogen related receptor signaling pathway with the pleiotropic PPARgamma coactivator (PGC) from Tox21 10K library - cell viability counter screen (AID 1224840; active = well fitted cell-killing curve with a large enough effect in the repeat runs, not every such curve was filed as active; also: nearly all actives have a fitted effect of over 40% in size); conditions: PGC/ERR reporter cells viability, CellTiter-Fluor, 17.5 h; series mostly up to 92.4 µM
Method in brief: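 Following seeding of 2,000 PGC/ERR cells/well and 6 hours' incubation, test compounds were delivered in DMSO. The plates then sat 17.5 hours at 37 C before a fluorogenic live-cell protease reagent (CellTiter-Fluor) was read after 30 min.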

[6] = qHTS assay to identify small molecule antagonists of the estrogen related receptor signaling pathway with the pleiotropic PPARgamma coactivator (PGC) from Tox21 10K library (AID 1224841; call rule not given here; also: actives are mostly falling curves and most rising ones were filed inactive; nearly all actives have a fitted effect of over 50% in size; also: potency is read from the fitted curve at half-maximal effect); conditions: PGC/ERR reporter cell line, ONE-Glo luciferase, 18 h; series mostly up to 92.4 µM
Method in brief: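 qHTS antagonist format: PGC/ERR cells, 2k/well, compound in DMSO by pin transfer after 6 h attachment, 18 h treatment at 37 C, One-Glo luminescence read at 30 min.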

[7] = qHTS assay to identify small molecule agonists of the estrogen related receptor signaling pathway with the pleiotropic PPARgamma coactivator (PGC) from Tox21 10K library (AID 1224842); conditions: PGC/ERR reporter cell line, luciferase ONE-Glo, 18 h; series mostly up to 92.4 µM; also: nearly all actives have a fitted effect of over 15% in size
Method in brief: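 Luminescence from One-Glo (30 min, room temperature) measured after PGC/ERR cells had 18 h at 37 C with pinned compound (23 nL in DMSO). Cells had been seeded at 2,000 per well and pre-incubated 6 h.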

[8] = biological target: Thyrotropin receptor (Homo sapiens) (UniProt P16473); experiment: qHTS assay to identify small molecule agonists of the thyroid stimulating hormone receptor (TSHR) signaling pathway (AID 1224843; calls by dose curve; also: nearly all actives have a fitted effect of over 45% in size); conditions: TSHR-HEK293 cells, cAMP HTRF, agonist mode, 30 min; series mostly up to 92.4 µM
Sequence of Thyrotropin receptor (Homo sapiens) (P16473 whole entry, looked up): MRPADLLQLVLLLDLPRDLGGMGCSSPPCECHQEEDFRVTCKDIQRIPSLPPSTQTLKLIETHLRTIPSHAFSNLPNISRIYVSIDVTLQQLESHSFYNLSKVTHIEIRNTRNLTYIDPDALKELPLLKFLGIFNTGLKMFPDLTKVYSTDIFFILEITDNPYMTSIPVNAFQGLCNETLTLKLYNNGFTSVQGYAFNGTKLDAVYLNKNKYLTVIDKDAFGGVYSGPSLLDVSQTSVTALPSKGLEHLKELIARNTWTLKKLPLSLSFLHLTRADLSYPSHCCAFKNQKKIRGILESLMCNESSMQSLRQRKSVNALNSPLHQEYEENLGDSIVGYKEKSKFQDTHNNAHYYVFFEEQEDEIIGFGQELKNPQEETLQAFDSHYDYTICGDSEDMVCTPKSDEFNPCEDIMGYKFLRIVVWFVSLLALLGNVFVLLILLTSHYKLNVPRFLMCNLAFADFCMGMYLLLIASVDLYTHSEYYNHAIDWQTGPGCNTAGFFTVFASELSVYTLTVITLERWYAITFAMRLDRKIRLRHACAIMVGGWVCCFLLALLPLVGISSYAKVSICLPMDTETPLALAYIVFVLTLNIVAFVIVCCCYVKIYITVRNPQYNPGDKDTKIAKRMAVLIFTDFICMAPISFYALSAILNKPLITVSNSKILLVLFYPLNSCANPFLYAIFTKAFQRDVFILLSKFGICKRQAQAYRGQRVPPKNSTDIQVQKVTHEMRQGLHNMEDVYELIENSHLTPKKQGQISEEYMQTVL
Method in brief: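 Screening of the Tox21 10K collection used HEK293 cells engineered with TSHR at 800 cells per well. After a 30-min room-temperature compound exposure, HTRF cAMP reagents were added and fluorescence recorded 1 h later.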

[9] = biological target: Luciferin 4-monooxygenase (Photinus pyralis) (UniProt P08659); experiment: qHTS assay to identify small molecule inhibitors of firefly luciferase (AID 1224835); also: nearly all actives have a fitted effect of over 25% in size; also: potency is read from the fitted curve at half-maximal effect; conditions: purified P. pyralis luciferase, luminescence inhibition; series mostly up to 115 µM
Sequence of Luciferin 4-monooxygenase (Photinus pyralis) (P08659 whole entry, looked up): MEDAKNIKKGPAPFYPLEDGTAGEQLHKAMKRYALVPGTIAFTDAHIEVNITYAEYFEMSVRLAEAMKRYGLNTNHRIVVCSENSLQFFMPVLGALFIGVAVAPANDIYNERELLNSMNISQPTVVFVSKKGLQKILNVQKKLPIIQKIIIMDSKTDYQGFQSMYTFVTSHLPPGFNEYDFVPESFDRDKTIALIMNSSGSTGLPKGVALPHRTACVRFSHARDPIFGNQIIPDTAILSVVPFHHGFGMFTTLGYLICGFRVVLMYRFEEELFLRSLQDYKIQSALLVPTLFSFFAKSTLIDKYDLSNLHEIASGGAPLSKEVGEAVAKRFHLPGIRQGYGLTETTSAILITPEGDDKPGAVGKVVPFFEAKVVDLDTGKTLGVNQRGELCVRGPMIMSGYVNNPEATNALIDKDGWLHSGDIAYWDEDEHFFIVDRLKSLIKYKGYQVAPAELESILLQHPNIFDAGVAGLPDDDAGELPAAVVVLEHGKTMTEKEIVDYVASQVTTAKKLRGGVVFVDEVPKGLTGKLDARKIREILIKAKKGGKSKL
Method in brief: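 Inhibition of purified Photinus luciferase is measured by luminescence. Substrate levels (D-luciferin, ATP) sit at their KM values. Each compound is tested in a concentration series.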

CCCCCCCCCCCCCCCC(=O)OC[C@H](O)[C@H]1OC(=O)C(O)=C1O
Potency [1]: inactive | Potency [2]: inactive | Potency [3]: inactive | Potency [4]: inactive | Potency [5]: inactive | Potency [6]: inactive | Potency [7]: inactive | Potency [8]: inactive

CCCC1O[C@@H]2C[C@H]3[C@@H]4CCC5=CC(=O)C=C[C@]5(C)[C@H]4[C@@H](O)C[C@]3(C)[C@]2(C(=O)CO)O1 (stereo partly drawn)
Potency [1]: inactive | Potency [3]: inactive | Potency [4]: inactive | Potency [5]: inactive | Potency [6]: 48.6 µM (active) | Potency [7]: inactive

OCCN(CCO)c1nc(N2CCCCC2)c2nc(N(CCO)CCO)nc(N3CCCCC3)c2n1
Potency [9]: inactive | Potency [3]: inactive | Potency [4]: inactive | Potency [6]: 21.1 µM (active) | Potency [7]: inactive

COc1c(C)c2c(c(O)c1C/C=C(\C)CCC(=O)O)C(=O)OC2
Potency [1]: inactive | Potency [2]: inactive | Potency [5]: inactive | Potency [7]: inactive

CCCCCCCCOC(=O)c1ccc(O)cc1
Potency [1]: inactive | Potency [2]: inactive | Potency [3]: inactive | Potency [5]: inactive

CSc1ccc(/C=C2/C(C)=C(CC(=O)O)c3cc(F)ccc32)cc1
Potency [1]: inactive | Potency [3]: inactive | Potency [4]: inactive | Potency [5]: inactive | Potency [7]: inactive | Potency [8]: inactive

NC(=O)NS(=O)(=O)c1ccc(N)cc1
Potency [1]: inactive | Potency [3]: inactive | Potency [4]: inactive | Potency [5]: inactive

CCCCCCCCS(=O)C(C)Cc1ccc2c(c1)OCO2 (stereo not drawn)
Potency [1]: inactive | Potency [2]: inactive | Potency [3]: inactive | Potency [5]: inactive | Potency [8]: inactive

CC(C)c1ccc2c(c1)CC[C@H]1[C@](C)(CN)CCC[C@]21C
Potency [9]: inactive | Potency [2]: 68.6 µM (active) | Potency [7]: inactive

CCOc1ccc2nc3cc(N)ccc3c(N)c2c1
Potency [9]: inactive | Potency [2]: inactive | Potency [3]: 2.66 µM (active) | Potency [4]: inactive | Potency [8]: inactive

CCCC(=O)OC[C@@H](OC(=O)CCC)[C@@H](OC(=O)CCC)[C@H](Cn1c2nc(=O)[nH]c(=O)c-2nc2cc(C)c(C)cc21)OC(=O)CCC
Potency [9]: inactive | Potency [3]: 29.8 µM (active) | Potency [4]: inactive | Potency [6]: 23.7 µM (active) | Potency [7]: inactive | Potency [8]: inactive

O=[N+]([O-])c1cc(Cl)c(Cl)c(Cl)c1Cl
Potency [9]: inactive | Potency [2]: inactive | Potency [4]: inactive | Potency [7]: inactive | Potency [8]: inactive

CC[C@@]1(O)C(=O)OCc2c1cc1n(c2=O)Cc2c-1nc1ccccc1c2/C=N/OC(C)(C)C
Potency [4]: inactive | Potency [5]: inactive | Potency [7]: inactive

OCc1c[nH]c2ccccc12
Potency [2]: inactive | Potency [3]: inactive | Potency [4]: 30.6 µM (active) | Potency [5]: inactive | Potency [6]: 3.44 µM (active) | Potency [7]: inactive

Nc1cc(C(F)(F)F)ccc1S
Potency [1]: inactive | Potency [2]: inactive | Potency [4]: inactive | Potency [5]: inactive | Potency [7]: inactive

Nc1ccc2c3c(cccc13)-c1ccccc1-2
Potency [9]: 22.7 µM (active) | Potency [3]: inactive | Potency [4]: 21.9 µM (active) | Potency [8]: inactive

c1cc(C(c2ccc(OCC3CO3)cc2)c2ccc(OCC3CO3)cc2)ccc1OCC1CO1 (stereo not drawn)
Potency [1]: inactive | Potency [2]: inactive | Potency [8]: inactive

CC[C@@]1(O)C(=O)OCc2c1cc1n(c2=O)Cc2cc3c(CN(C)C)c(O)ccc3nc2-1
Potency [9]: inactive | Potency [3]: 0.15 µM (active) | Potency [4]: inactive | Potency [6]: 16.8 µM (active) | Potency [7]: inactive | Potency [8]: inactive
